The values that follow come from PubChem BioAssay.

The inhibition is the change of the read-out against control, counted positive when it falls.

Assay [1] is described as follows: inhibitors of TNFa-induced NFkB p65 translocation, primary screen, imaging, HUVEC, MLSMR starter and 10KST1 sets (AID 438;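 active = inhibition above 20% together with a positive visual image hit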;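 also: compound added about 3h40 before a 20 min TNFalpha stimulation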;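 as to inhibition: signal is the nuclear over cytoplasmic p65 intensity ratio per well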). To be noted: HUVEC TNFa-induced p65 nuclear translocation; cell count: measured here: nuclei count (cytotoxicity indicator), at 2.08 µM; inhibition: at 2 µM, stronger effect = higher value, 0% TNFa-plus-vehicle, 100% no-TNFa wells.
The nature of assay [2]: inhibitors of mutant huntingtin aggregation, primary screen, imaging, exon1htt(103Q)mCFP cells, high-content imaging (AID 483;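 active = visual image review flags a hit and inhibition of aggregation exceeds 20%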;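 also: compound exposure lasted 3 days before fixation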;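 as to nuclei count: percent of the per-plate median nuclei count of sample wells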). The settings on record: exon1htt(103Q)mCFP cell line, aggregate imaging, at 2 µM; inhibition of aggregation: stronger effect = higher value; nuclei count: measured here: cell count, toxicity.
Assay [3] in a line: inhibitors of E-selectin induction by TNFa, primary screen, imaging, HUVEC, immunofluorescence, MLSMR starter and 10KST1 sets (AID 487;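 active = visually confirmed hit in the image check and inhibition above 20%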;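 as to inhibition: signal is fraction of cell area covered by stained E-selectin grains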;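 as to nuclei count: 100% = median nuclei count of all wells on the same plate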). To be noted: HUVEC TNFalpha-induced E-selectin immunofluorescence imaging, at 2 µM; inhibition: stronger effect = higher value; nuclei count: measured here: cell number, toxicity.
The target in assay [4] is Voltage-gated potassium channel subunit beta-2 (Rattus norvegicus) (UniProt P62483). As to the kind of experiment: KvBeta enzyme negative modulators, primary screen, biochemical, NADPH fluorescence (AID 622;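 active = fluorescence slope higher than the sample average by over 3 SD, cut at about -0.22 in these data, passing the limit was not always enough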;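 also: slope of raw intensity against log time taken from 70 to 1610 s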). To be noted: recombinant KvBeta, 4-cyanobenzaldehyde reduction, at 10 µM, stronger effect = higher value.
Sequence of Voltage-gated potassium channel subunit beta-2 (Rattus norvegicus) (P62483 whole entry, looked up): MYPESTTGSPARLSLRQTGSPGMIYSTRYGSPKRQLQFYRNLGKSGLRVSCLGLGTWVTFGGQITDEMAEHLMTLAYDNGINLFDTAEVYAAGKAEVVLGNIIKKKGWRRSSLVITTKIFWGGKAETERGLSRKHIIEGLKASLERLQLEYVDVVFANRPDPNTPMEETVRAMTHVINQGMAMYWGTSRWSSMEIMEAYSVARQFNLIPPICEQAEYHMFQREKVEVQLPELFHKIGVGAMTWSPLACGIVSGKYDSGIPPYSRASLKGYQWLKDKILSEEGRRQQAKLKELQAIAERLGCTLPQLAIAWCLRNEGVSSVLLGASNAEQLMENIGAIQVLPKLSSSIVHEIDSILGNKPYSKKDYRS
Assay [5] has the same target. The assay is described as follows: KvBeta positive modulators, primary screen, biochemical, NADPH fluorescence (AID 623;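 active = NADPH fluorescence slope more negative than the mean of all samples by about 3 SD, 99.7% confidence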;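 also: fluorescence intensity change per second fitted from 20 to 320 s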). To be noted: Recombinant KvBeta, NADPH fluorescence decrease slope, 10 min; at 10 µM; stronger effect = lower value.
Assay [6] has as its target Alpha-2C adrenergic receptor (Homo sapiens) (UniProt P18825). As to the kind of experiment: modulators of alpha2C/GIRK thallium flux, primary screen, cell-based, HEK293 alpha2C/GIRK1/2 (AID 624;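 active = fluorescence slope after compound addition differing from the mean of all screened samples at 99.7% confidence, in either direction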;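 also: slope of fluorescence ratio to pre-addition baseline per second over 15 to 24 s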). To be noted: thallium flux BTC fluorescence, at 10 µM, actives lie on both sides.
Assay [7] is described as follows: inhibitors of Sendai virus-induced IRF3 signaling, primary screen, TLR/RLR signaling modifier project, cell-based, Sendai virus stimulus, luciferase, 10K MLSCN set (AID 602276;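 active = inhibition at or above 50% at 10 µM; inactive = inhibition below 50%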;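 also: firefly luciferase from ISG56 promoter only with Renilla not read in this screen; 0% = Sendai virus plus DMSO and 100% = medium plus DMSO without virus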). The settings on record: HEK293 RL24 IRF3 luciferase reporter, at 10 µM, stronger effect = higher value. A general note: A reporter such as luciferase makes a cellular process visible.
Assay [8] in a line: inhibitors of poly I:C-induced TLR3 signaling, primary screen, cell-based, poly I:C stimulus, luciferase, 10K MLSCN set (AID 602277). The settings on record: HEK293-TLR3 RL24 IRF3 luciferase reporter, at 10 µM, stronger effect = higher value.

The source made the active and inactive calls.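 The calls were made as follows, unless noted: active = inhibition of the reporter signal at or above 50%; inactive = inhibition below 50%.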

Sequence of Alpha-2C adrenergic receptor (Homo sapiens) (P18825 whole entry, looked up): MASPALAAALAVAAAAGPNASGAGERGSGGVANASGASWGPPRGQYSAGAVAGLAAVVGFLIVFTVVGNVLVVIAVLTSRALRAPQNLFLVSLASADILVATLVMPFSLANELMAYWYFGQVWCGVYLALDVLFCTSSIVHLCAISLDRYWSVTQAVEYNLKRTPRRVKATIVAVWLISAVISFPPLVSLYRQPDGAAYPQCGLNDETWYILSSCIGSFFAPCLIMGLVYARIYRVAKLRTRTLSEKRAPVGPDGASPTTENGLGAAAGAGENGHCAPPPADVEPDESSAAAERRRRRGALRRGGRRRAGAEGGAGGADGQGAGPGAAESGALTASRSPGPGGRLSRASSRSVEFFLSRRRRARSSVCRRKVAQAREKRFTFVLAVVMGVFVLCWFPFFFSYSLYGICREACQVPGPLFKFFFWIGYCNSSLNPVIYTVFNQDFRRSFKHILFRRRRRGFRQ

Take `C=CCOC(=O)CCC(=O)Nc1cc(OC)nc(OC)n1`: the cell count in assay [1] came out at 653. The inhibition in assay [1] was -12.9% (inactive); in assay [3], -0.8% (inactive); in assay [7], 12.4% (inactive); in assay [8], 19.2% (inactive). Also, the inhibition of aggregation in assay [2] is -1.7% (inactive). Besides, the results for the nuclei count in assay [2] and in assay [3] were 109% and 116%, respectively. Besides, in assay [4], the fluorescence slope is -0.422 (inactive). Further, the NADPH fluorescence slope in assay [5] is -4.9e-06 (inactive). In addition, in assay [6], the slope is 0.00745 (inactive).
As to `COC(=O)CNc1nc(C2CC2)nc2c1nnn2Cc1ccccc1Cl`, the cell count in assay [1] is 459. Moreover, the inhibition is 8.3% (inactive) in assay [1], 16.5% (inactive) in assay [3], 18.2% (inactive) in assay [7] and 17.8% (inactive) in assay [8]. Besides, the inhibition of aggregation in assay [2] was -0.3% (inactive). The nuclei count worked out at 83.5% in assay [2] and 97.5% in assay [3]. For the same compound, the fluorescence slope in assay [4] was -0.479 (inactive). Further, in assay [5], the NADPH fluorescence slope was -0.000128 (inactive). In addition, the slope in assay [6] is 0.00514 (inactive).
Turning to `O=C(C1CCCN(S(=O)(=O)c2cccnc2)C1)N1CCn2c1nc1ccccc12` (centres undefined), the cell count in assay [1] came out at 639. Besides, the inhibition is -11.6% (inactive) in assay [1], -57.5% (inactive) in assay [3], -7.64% (inactive) in assay [7] and -1.49% (inactive) in assay [8]. Besides, the inhibition of aggregation in assay [2] is -20.6% (inactive). The nuclei count in assay [2] worked out at 112%; in assay [3], 107%. Besides, in assay [4], the fluorescence slope is -0.595 (inactive). Besides, in assay [5], the NADPH fluorescence slope is -2.6e-05 (inactive). Further, the slope in assay [6] was 0.00573 (inactive).
Regarding `O=C(O)c1cccc(NS(=O)(=O)c2ccc3nnn(O)c3c2)c1`, the cell count in assay [1] amounted to 435. Also, the values for the inhibition in assay [1], in assay [7] and in assay [8] were 10.6% (inactive), 12.9% (inactive) and 18.7% (inactive), respectively. The inhibition of aggregation in assay [2] was -5.7% (inactive). Moreover, the nuclei count in assay [2] came to 108%; in assay [3], 152%. The fluorescence slope in assay [4] was -0.403 (inactive). The NADPH fluorescence slope in assay [5] was -5.1e-06 (inactive). Further, the slope in assay [6] was 0.00611 (inactive).
On to `Fc1cccc(NCc2cn3ccccc3n2)c1`, for which the cell count in assay [1] turned out to be 664. Besides, the inhibition in assay [1] was -8% (inactive); in assay [3], -64.2% (inactive); in assay [7], -1.05% (inactive); in assay [8], -62.5% (inactive). Besides, in assay [2], the inhibition of aggregation is -73.5% (inactive). Besides, the nuclei count in assay [2] was 91.8%; in assay [3], 120%. Besides, in assay [4], the fluorescence slope was -0.209 (inactive). Moreover, the NADPH fluorescence slope in assay [5] was -1.6e-05 (inactive). In addition, in assay [6], the slope is 0.00555 (inactive).
For `Cc1cc(C)n(-c2ccc(C(=O)Oc3ccc4c(c3)OCO4)cc2)n1`, in assay [1], the cell count worked out at 440. The figures for the inhibition in assay [1], in assay [7] and in assay [8] were 3.3% (inactive), 7.51% (inactive) and 1.41% (inactive), respectively. For the same compound, the inhibition of aggregation in assay [2] is 17.6% (inactive). Moreover, the nuclei count is 100% in assay [2] and 148% in assay [3]. In addition, the fluorescence slope in assay [4] is -0.468 (inactive). The NADPH fluorescence slope in assay [5] was -2.1e-05 (inactive). Further, the slope in assay [6] is 0.00555 (inactive).
On to `COc1cccc(C(=O)Nc2ccc(C)cc2)c1`, for which the cell count in assay [1] was determined as 410. Further, the values for the inhibition in assay [1], in assay [7] and in assay [8] were -0.2% (inactive), -48.7% (inactive) and -91.5% (inactive), respectively. Also, in assay [2], the inhibition of aggregation is 4.8% (inactive). The nuclei count in assay [2] is 95.1%; in assay [3], 154%. For the same compound, the fluorescence slope in assay [4] is -0.367 (inactive). In addition, in assay [5], the NADPH fluorescence slope was 4.6e-05 (inactive). Also, the slope in assay [6] was 0.00626 (inactive).
Consider `Cc1cccc(NS(=O)(=O)c2cc(C(=O)OCC(=O)Nc3cc(C)on3)ccc2C)c1`, for which the cell count in assay [1] was found to be 427. Further, the figures for the inhibition in assay [1], in assay [7] and in assay [8] were 7.9% (inactive), 25.1% (inactive) and 2.98% (inactive), respectively. The inhibition of aggregation in assay [2] was 3.7% (inactive). Besides, the nuclei count stood at 99.6% in assay [2] and 125% in assay [3]. Moreover, the fluorescence slope in assay [4] is -0.498 (inactive). Further, the NADPH fluorescence slope in assay [5] is -3.2e-05 (inactive). Besides, the slope in assay [6] is 0.00536 (inactive).
With `Cc1onc(-c2ccccc2)c1C(=O)Nc1sc2c(c1C(N)=O)CCC2`, the cell count in assay [1] was determined as 404. Also, the inhibition in assay [1] was 4.8% (inactive); in assay [7], 8.08% (inactive); in assay [8], -31.8% (inactive). Besides, the inhibition of aggregation in assay [2] is -0.6% (inactive). For the same compound, the nuclei count in assay [2] is 107%; in assay [3], 139%. Moreover, in assay [4], the fluorescence slope was -0.282 (inactive). Moreover, the NADPH fluorescence slope in assay [5] was -1.9e-05 (inactive). Besides, the slope in assay [6] is 0.00375 (inactive).
Turning to `O=C(O)CCc1ccc(-c2ccc(F)cc2)n1CC(=O)O`, the cell count in assay [1] stood at 411. For the same compound, the inhibition in assay [1] is 7.9% (inactive); in assay [7], 10.3% (inactive); in assay [8], 19.7% (inactive). Moreover, the inhibition of aggregation in assay [2] was 0.9% (inactive). Besides, the nuclei count in assay [2] worked out at 97%; in assay [3], 142%. In addition, in assay [4], the fluorescence slope was -0.462 (inactive). In assay [5], the NADPH fluorescence slope was -0.000309 (inactive). Moreover, the slope in assay [6] was 0.00527 (inactive).
